This is part of a sample that, as a whole, favours compounds with a hit. Of some 79,000 tested, about 15% had one in any assay. Activity calls are given as the source filed them. Cut-off read from the data, not from the text of the source: active = growth inhibition above about 70%; inactive = the rest.
Tests used:
[1] = NCI Yeast Anticancer Drug Screen. Data for the rad50 strain (AID 155);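 note: 0% = growth of vehicle-only cultures of the same strain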; conditions: S. cerevisiae rad50 strain growth inhibition, hits give high values
Method in brief: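 Readout: growth inhibition relative to vehicle-treated cultures. Compound exposure was carried out in a genetically defined yeast strain deficient in DNA damage repair.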

[2] = NCI Yeast Anticancer Drug Screen. Data for the mec2-1 strain (AID 157); conditions: S. cerevisiae mec2-1 strain, hits give high values
Method in brief: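 Mutant yeast (mec2-1) grown with compound; growth inhibition relative to vehicle control reported.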

[3] = NCI Yeast Anticancer Drug Screen. Data for the sgs1 mgt1 strain (AID 161);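 note: 0% = growth of cultures given vehicle only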; conditions: S. cerevisiae sgs1 mgt1 strain, hits give high values
Method in brief: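 Compounds are added to genetically altered yeast, and growth is compared with cultures given vehicle alone to give percent inhibition.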

[4] = NCI Yeast Anticancer Drug Screen. Data for the cln2 rad14 strain (AID 165);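 note: 0% = growth equal to vehicle treated cultures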; conditions: S. cerevisiae cln2 rad14 strain, hits give high values
Method in brief: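 Readout is yeast growth inhibition versus vehicle-treated controls, using a strain with cln2 and rad14 alterations exposed to compound.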

[5] = NCI Yeast Anticancer Drug Screen. Data for the bub3 strain (AID 167); conditions: S. cerevisiae bub3 mutant strain, hits give high values
Method in brief: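 Readout: yeast growth inhibition, expressed relative to vehicle-only wells. The test organism is a mutant strain from a panel with lesions in DNA repair or checkpoint genes.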

[6] = NCI Yeast Anticancer Drug Screen. Data for the mlh1 rad18 strain (AID 175); conditions: S. cerevisiae mlh1 rad18 strain growth inhibition, hits give high values
Method in brief: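 Genetically defined yeast (DNA repair-deficient) exposed to compounds; growth inhibition determined relative to vehicle.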

[7] = at 5.0 µM (retest, dose inferred, filed as 0.5)
[8] = at 50.0 µM (retest, dose inferred, filed as 5.0)

Measured: growth inhibition

Clc1ccccc1/C=C/c1nccc2ccccc12
inactive: [1]; [7] 15% | [2]; [7] -1% | [2]; at 50.0 µM 60.2% | [3]; [7] 18% | [4]; [7] 15% | [4]; at 50.0 µM 15.1% | [5]; [7] 64% | [6]; [7] 1%
active: [1]; [8] 98% | [1]; at 50.0 µM 94.1% | [2]; [8] 99% | [3]; [8] 98% | [3]; at 50.0 µM 72.3% | [4]; [8] 98% | [5]; [8] 99% | [5]; at 50.0 µM 88.5% | [6]; [8] 98% | [6]; at 50.0 µM 94.2%

COc1cccc(C2c3cc4c(cc3OC(N3CCCC3)C2c2ccccc2)OCO4)c1O (centres undefined)
active: [1]; [8] 98% | [2]; [8] 99% | [3]; [8] 95% | [4]; [8] 96% | [5]; [8] 95% | [6]; [8] 98%
inactive: [1]; [7] 24% | [1]; at 50.0 µM 8.35% | [2]; [7] 19% | [2]; at 50.0 µM 13% | [3]; [7] -2% | [3]; at 50.0 µM 29.4% | [4]; [7] -7% | [4]; at 50.0 µM 13.2% | [5]; [7] 6% | [5]; at 50.0 µM 26.4% | [6]; [7] 18% | [6]; at 50.0 µM 32.2%

Nc1nc(Cl)cc(NCC2(CO)CC(CCCc3ccccc3)C2)n1 (centres undefined)
inactive: [1]; [7] 25% | [1]; [8] 26% | [1]; at 50.0 µM -8.3% | [2]; [7] 10% | [2]; [8] 7% | [2]; at 50.0 µM -6.6% | [3]; [7] 6% | [3]; [8] 12% | [3]; at 50.0 µM -26.5% | [4]; [7] 13% | [4]; [8] 12% | [4]; at 50.0 µM -1.55% | [5]; [7] 15% | [5]; [8] 17% | [5]; at 50.0 µM -8.75% | [6]; [7] 23% | [6]; [8] 22% | [6]; at 50.0 µM -48.1%

O=C1Nc2ccc([N+](=O)[O-])c3c([N+](=O)[O-])ccc1c23
inactive: [1]; [7] 4% | [2]; [7] 11% | [2]; at 50.0 µM 47.4% | [3]; [7] 3% | [3]; at 50.0 µM 57.5% | [4]; [7] 0% | [4]; [8] 39% | [4]; at 50.0 µM 69.8% | [5]; [7] 2% | [5]; at 50.0 µM 34.2% | [6]; [7] 47%
active: [1]; [8] 82% | [1]; at 50.0 µM 79% | [2]; [8] 81% | [3]; [8] 88% | [5]; [8] 70% | [6]; [8] 94% | [6]; at 50.0 µM 90.7%

c1ccc2c(CCc3ccncc3)c[nH]c2c1
inactive: [1]; [7] 2% | [1]; at 50.0 µM 46.8% | [2]; [7] -4% | [2]; [8] 59% | [2]; at 50.0 µM 45.1% | [3]; [7] 11% | [3]; at 50.0 µM 50.1% | [4]; [7] -13% | [4]; [8] 69% | [4]; at 50.0 µM 6.25% | [5]; [7] -10% | [5]; at 50.0 µM 4.8%
active: [1]; [8] 78% | [3]; [8] 82% | [5]; [8] 75%

CCCCCCCCNC(=O)C(Cl)Cl
inactive: [1]; [7] 3% | [1]; [8] 17% | [1]; at 50.0 µM -6.1% | [2]; [7] -27% | [2]; [8] 11% | [2]; at 50.0 µM 2.6% | [3]; [7] 0% | [3]; [8] 10% | [3]; at 50.0 µM 40% | [4]; [7] 12% | [4]; [8] -11% | [4]; at 50.0 µM -10.6% | [5]; [7] 37% | [6]; [7] 4% | [6]; [8] 17% | [6]; at 50.0 µM -3.2%
active: [5]; [8] 84% | [5]; at 50.0 µM 70.4%

O=[N+]([O-])c1c(Cl)cccc1-c1c[nH]cc1Cl
active: [1]; [8] 99% | [1]; at 50.0 µM 92.8% | [2]; [8] 98% | [2]; at 50.0 µM 93.4% | [3]; [8] 100% | [3]; at 50.0 µM 93.5% | [4]; [8] 99% | [4]; at 50.0 µM 90.9% | [5]; [8] 99% | [5]; at 50.0 µM 92.2%
inactive: [1]; [7] 12% | [2]; [7] 25% | [3]; [7] 19% | [4]; [7] -1% | [5]; [7] 6%

CCCCCN=C(C)C(C)=NCCCCC
active: [1]; [8] 70% | [1]; at 50.0 µM 93.3% | [2]; [8] 92% | [2]; at 50.0 µM 74.3% | [4]; at 50.0 µM 83.7% | [5]; [8] 86% | [5]; at 50.0 µM 96.8% | [6]; [8] 94% | [6]; at 50.0 µM 95%
inactive: [1]; [7] -15% | [2]; [7] 3% | [3]; [7] 9% | [3]; [8] 50% | [3]; at 50.0 µM 31.4% | [4]; [7] -50% | [4]; [8] 63% | [5]; [7] -12% | [6]; [7] -9%

CCCCCOC(=O)CSC#N
active: [1]; [7] 93% | [1]; [8] 99% | [1]; at 50.0 µM 98.7% | [2]; [7] 97% | [2]; [8] 99% | [2]; at 50.0 µM 99% | [3]; [7] 96% | [3]; [8] 98% | [3]; at 50.0 µM 98.8% | [4]; [7] 79% | [4]; [8] 99% | [4]; at 50.0 µM 98.5% | [5]; [7] 96% | [5]; [8] 99% | [5]; at 50.0 µM 98.7% | [6]; [7] 91% | [6]; [8] 99% | [6]; at 50.0 µM 98.8%

Cc1ccccc1NC(=S)Nc1ccccc1O
active: [1]; [8] 81% | [1]; at 50.0 µM 97.2% | [2]; [8] 87% | [2]; at 50.0 µM 94.4% | [3]; [8] 82% | [3]; at 50.0 µM 90.8% | [5]; [8] 98% | [5]; at 50.0 µM 98.3% | [6]; [8] 71% | [6]; at 50.0 µM 95.1%
inactive: [1]; [7] -4% | [2]; [7] -2% | [3]; [7] 0% | [4]; [7] -5% | [4]; [8] 63% | [4]; at 50.0 µM -27.8% | [5]; [7] 20% | [6]; [7] -3%
